We go through 18 molecules from PubChem BioAssay.

Activity calls are given as the source filed them. Unless noted, no rule for the calls is given here.

Assay [1] concerns XIP peptide (Xip251-270) binding. The assay can be described thus: small-molecule binders of XIP peptide, primary screen, biochemical, small-molecule microarray, fluorescence 635/667 nm, 0.1 µg/mL protein (AID 1182). To be noted: fluorescent protein binding, 635 nm, higher = more signal, called active from +8 up or from −8 down.
For a further assay, the system named is XIP peptide (Xip251-270). In words: small-molecule binders of XIP peptide, primary screen, biochemical, small-molecule microarray, fluorescence 635/667 nm, 0.5 µg/mL protein (AID 1183). As to conditions: small-molecule microarray binding, fluorescence 635 nm; higher = more signal.
Assay [2] in a line: Plasmodium falciparum growth inhibition, primary screen, strain 3D7, DAPI fluorescence, 100 nL (AID 1184).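 Also: parasites grown inside human red blood cells in medium with human serum.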 As to conditions: P. falciparum 3D7 growth, 3 d, higher = more signal.
Assay [3] concerns the target Homeobox protein Hox-A13 (Mus musculus) (UniProt Q62424). In words: inhibitors of HoxA13-DNA binding, primary screen, biochemical, fluorescence polarization, labeled oligonucleotide (AID 1185). To be noted: 15 min, higher = more signal, called active from +8 up or from −8 down. On the technique in general: In fluorescence polarisation assays a small probe gives low polarisation when free and higher when bound to something large.

The nature of assay [4]: inhibitors of hydroxyurea-induced Chk1 phosphorylation, primary screen, imaging, HeLa, phospho-Chk1 antibody, percent positive cells (AID 1186). To be noted: hydroxyurea-induced phospho-Chk1 immunofluorescence imaging, higher = more signal.
Assay [5] is described as follows: inhibitors of hydroxyurea-induced Chk1 phosphorylation, primary screen, imaging, HeLa, phospho-Chk1 nuclear intensity (AID 1187). As to conditions: hydroxyurea-induced phospho-Chk1 immunofluorescence imaging, higher = more signal.

Homeobox protein Hox-A13 (Mus musculus), sequence (Q62424 whole entry, looked up): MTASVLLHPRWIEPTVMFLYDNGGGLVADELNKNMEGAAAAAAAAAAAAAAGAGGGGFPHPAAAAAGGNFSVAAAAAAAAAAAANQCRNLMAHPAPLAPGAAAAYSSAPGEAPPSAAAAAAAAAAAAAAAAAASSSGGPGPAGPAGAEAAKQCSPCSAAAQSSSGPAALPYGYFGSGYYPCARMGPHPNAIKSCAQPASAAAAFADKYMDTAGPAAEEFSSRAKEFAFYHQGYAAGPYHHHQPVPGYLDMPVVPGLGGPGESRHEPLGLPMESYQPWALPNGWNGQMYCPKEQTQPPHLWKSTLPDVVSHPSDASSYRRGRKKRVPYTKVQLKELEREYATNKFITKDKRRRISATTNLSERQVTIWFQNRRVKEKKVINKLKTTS

As to `COC(=O)c1c2oc(c1C(=O)OC)C(=O)N[C@@H](C(C)C)Cn1cc(nn1)C1(CCCCC1)NC(=O)N[C@H](CO)CC2`, the composite z-score in assay [1] is 0.0023 (inactive); in the assay with XIP peptide (Xip251-270), 0.0911. The z-score is 0.0538 in assay [2], -0.587 (inactive) in assay [3], 0.193 (inactive) in assay [4] and 0.284 (inactive) in assay [5].
On to `COc1cc2c(cc1O)C=[N+](Cc1cc3c(cc1Br)OCO3)CC2`, for which the composite z-score is -0.105 (inactive) in assay [1] and 1.1 in the assay on XIP peptide (Xip251-270). Moreover, the z-score was -1.88 in assay [2], -3.19 (inactive) in assay [3], -0.126 (inactive) in assay [4] and -0.203 (inactive) in assay [5].
On to `COc1ccc([Si](C)(C)[C@@H]2[C@@H](CC(=O)N3Cc4ccccc4C[C@H]3CO)O[C@]3(C(=O)N(Cc4cccc(N5CCC5=O)c4)c4ccccc43)[C@H]2C)cc1`, for which the composite z-score in assay [1] is 0.607 (inactive); with XIP peptide (Xip251-270), 0.736. Besides, the z-score is -2.55 in assay [2], -1.51 (inactive) in assay [3], -0.342 (inactive) in assay [4] and -0.0386 (inactive) in assay [5].
Regarding `O=C(NCCN1CCOCC1)[C@@H]1c2ccccc2C(=O)N(Cc2cc(C(F)(F)F)cc(C(F)(F)F)c2)[C@H]1c1ccc(CO)cc1`, the composite z-score in assay [1] is 0.532 (inactive); in the assay with XIP peptide (Xip251-270), 0.304. The z-score in assay [2] was -1.27; in assay [3], -4 (inactive); in assay [4], -0.24 (inactive); in assay [5], -0.268 (inactive).
For `[N-]=[N+]=NCc1ccccc1[C@@H]1OC(c2ccc(OCCCO)cc2)=N[C@]1(CCS(=O)(=O)c1ccccc1)C(N)=O`, the composite z-score is 0.57 (inactive) in assay [1] and 0.869 in the assay on XIP peptide (Xip251-270). Moreover, the z-score in assay [2] was -0.397; in assay [3], -3.55 (inactive); in assay [4], -0.0248 (inactive); in assay [5] it was 0.227 (inactive).
For `C=CCC(OC(C)=O)[C@@H]1[C@@H](N(Cc2cc3ccccc3o2)C(=O)Cc2ccc(OC)cc2)c2cc(OCCCO)ccc2N1C(=O)c1ccc2ccccc2c1` (stereo partly drawn), the composite z-score in assay [1] is 0.0999 (inactive); in the assay with XIP peptide (Xip251-270), 0.167. Also, the z-score in assay [2] was -2.47; in assay [3] it was -1.6 (inactive); in assay [4], 0.556 (inactive); in assay [5] it was 0.877 (inactive).
For `CCOC(=O)C1=C[C@@H](C(C)C)N(S(=O)(=O)c2ccc(C)cc2)[C@H]1c1ccccc1F`, the composite z-score was 1.01 (inactive) in assay [1] and 0.489 in the assay with XIP peptide (Xip251-270). The z-score was -0.864 in assay [2], -1.17 (inactive) in assay [3], 0.503 (inactive) in assay [4] and 0.969 (inactive) in assay [5].
Turning to `CC(C)[C@@H](C(=O)O)n1cc(C2(O)CCCCC2)nn1`, the values for the composite z-score (in assay [1]; with XIP peptide (Xip251-270)) were 0.142 (inactive) and 0.297, respectively. The z-score in assay [2] is 0.564; in assay [3] it was -0.619 (inactive); in assay [4], -0.3 (inactive); in assay [5] it was -0.12 (inactive).
For `O=C1[C@@]23C=C(Br)[C@H](C[C@@H]2COC3)[C@]12CO2`, the composite z-score is -0.0125 (inactive) in assay [1] and -1.48 with XIP peptide (Xip251-270). The z-score is 1.81 in assay [2], -7.3 (inactive) in assay [3], 0.825 (inactive) in assay [4] and 0.343 (inactive) in assay [5].
As for `C=CCN1Cc2ccccc2[C@@H]2OC(c3ccc(OCCCO)cc3)=N[C@]2(CCS(=O)(=O)c2ccccc2)C1=O`, the composite z-score was 0.3 (inactive) in assay [1] and 0.799 in the assay with XIP peptide (Xip251-270). The z-score was -2.3 in assay [2], -2.43 (inactive) in assay [3], -0.386 (inactive) in assay [4] and -0.386 (inactive) in assay [5].
On to `COC(=O)[C@@]1(Cc2ccccc2)[C@H]2c3cc(C(=O)N4CCCC4)n(Cc4c(CO)[nH]cc(C)c4=O)c3C[C@H]2CN1C(=O)c1ccccc1`, for which the results for the composite z-score (in assay [1]; in the assay with XIP peptide (Xip251-270)) were -0.528 (inactive) and 0.704, respectively. The z-score in assay [2] was -1.46; in assay [3] it was -5.81 (inactive); in assay [4] it was 0.754 (inactive); in assay [5], 0.672 (inactive).
In the case of `O=C1C2C=CC(C(O)c3c(F)cccc3Cl)N(Nc3ccccc3F)C2C(=O)N1c1ccccc1` (stereo not drawn), the composite z-score in assay [1] is 0.433 (inactive); in the assay on XIP peptide (Xip251-270), 0.811. Besides, the z-score in assay [2] was 0.562; in assay [3], -0.377 (inactive); in assay [4] it was 0.486 (inactive); in assay [5], 0.435 (inactive).
`C#CCN1[C@@H](Cc2ccc(O)cc2)C(=O)O[C@H](Cc2ccccc2)[C@@H]1/C=C/C1CC1`: the composite z-score was -0.111 (inactive) in assay [1] and 0.0549 with XIP peptide (Xip251-270). Besides, the z-score in assay [2] was 0.32; in assay [3], -5.26 (inactive); in assay [4], -0.473 (inactive); in assay [5], -0.542 (inactive).
For the molecule `CCCC=C(CCC)[C@@H](NS(=O)(=O)c1ccc(Cl)cc1)c1ccc(C(=O)OC)cc1`, the results for the composite z-score (in assay [1]; in the assay on XIP peptide (Xip251-270)) were -0.126 (inactive) and 0.536, respectively. For the same molecule, the z-score in assay [2] was 0.198; in assay [3] it was -1.43 (inactive); in assay [4] it was 0.47 (inactive); in assay [5] it was 0.175 (inactive).
Regarding `CO[C@H]1O[C@H](CO)[C@@H](OC(=O)Nc2ccc(Oc3ccccc3)cc2)[C@H](OC(=O)Nc2ccc3c(c2)OCO3)[C@@H]1OC(=O)Nc1ccc2c(c1)OCO2`, the composite z-score in assay [1] was 0.23 (inactive); in the assay with XIP peptide (Xip251-270), 0.863. Moreover, the z-score was -2.05 in assay [2], -6.43 (inactive) in assay [3], 0.126 (inactive) in assay [4] and 0.561 (inactive) in assay [5].
For `COc1ccc([Si](C)(C)[C@@H]2[C@@H](CC(=O)N3CCC[C@H]3CO)O[C@]3(C(=O)N(Cc4cccc(I)c4)c4ccccc43)[C@H]2C)cc1`, the composite z-score in assay [1] was 0.302 (inactive); with XIP peptide (Xip251-270), 0.572. Moreover, the z-score in assay [2] was -2.28; in assay [3], -3.72 (inactive); in assay [4], -0.198 (inactive); in assay [5], -0.353 (inactive).
`CCCNC(=O)[C@@H]1c2ccccc2C(=O)N(Cc2ccccc2OC)[C@H]1c1ccc(CO)cc1`: the composite z-score in assay [1] is 0.273 (inactive); with XIP peptide (Xip251-270), 0.85. The z-score in assay [2] was -1.54; in assay [3] it was -3.2 (inactive); in assay [4] it was -0.175 (inactive); in assay [5], -0.0848 (inactive).
Take `CCCCCCCCCCC(O)C1C=CC2C(=O)NC(=O)C2N1Nc1ccc(Cl)cc1Cl` (stereo not drawn): the results for the composite z-score (in assay [1]; in the assay with XIP peptide (Xip251-270)) were 3.34 (inactive) and -0.333, respectively. For the same molecule, the z-score in assay [2] is -0.642; in assay [3], -0.739 (inactive); in assay [4] it was 0.387 (inactive); in assay [5] it was 0.006 (inactive).
